According to PubChem BioAssay:
The source made the active and inactive calls.

Columns and labels:
[1] = tested on: Plasmodium falciparum Sir2 (PF13_0152, Sir2A); experiment: Plasmodium falciparum Sir2A binding compounds – biochemical, small-molecule microarray, 635 nm fluorescence, primary screen (AID 1098); conditions: fluorescence 635 nm, higher = more signal;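 further: score merges spot fluorescence intensity with its signal-to-noise ratio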
[2] = probe aDKK1 binding to arrayed compounds – biochemical, biotinylated probe, 635/667 nm fluorescence, primary screen (AID 1099); conditions: small-molecule microarray, higher = more signal;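 further: score merges 667nm spot fluorescence with signal to noise across triplicate slides; reference of the scale not given here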
[3] = probe aCHRDL2 binding to arrayed compounds – biochemical, biotinylated probe, 635/667 nm fluorescence, primary screen (AID 1100); conditions: small-molecule microarray, higher = more signal
[4] = change in splice reporter luminescence, either direction, cell-based, HEK293, spliceosome inhibition project, primary screen (AID 1101); conditions: HEK293 splicing luciferase reporter, 24 h, higher = more signal, called active from +8 up or from −8 down;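 further: HEK293 cells carrying a splicing-competent luciferase reporter gene; test concentration not given here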
[5] = target: Fibroblast growth factor 10 (Homo sapiens) (UniProt O15520); experiment: compounds binding fibroblast growth factor 10 – biochemical, small-molecule microarray, 635 nm fluorescence, primary screen (AID 1102); conditions: FGF10 binding, fluorescence 635 nm, higher = more signal
[6] = tested on: glycogen synthase kinase-3 (GSK3A per assay name; protocol says GSK3B); experiment: compounds binding glycogen synthase kinase-3 – biochemical, small-molecule microarray, 635 nm fluorescence, GSK3A, primary screen (AID 1103); conditions: fluorescence 635 nm, higher = more signal; further: the record names both GSK3A and GSK3B
[7] = target: Epidermal growth factor receptor (Homo sapiens) (UniProt P00533); experiment: compounds binding epidermal growth factor receptor – biochemical, small-molecule microarray, 635 nm fluorescence, primary screen (AID 1104); conditions: EGFR binding, higher = more signal;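 further: score merges 667 nm emission intensity with spot signal to noise over triplicate slides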
[8] = target: Follistatin-related protein 3 (Homo sapiens) (UniProt O95633); experiment: compounds binding follistatin-related protein 3 – biochemical, small-molecule microarray, 635 nm fluorescence, primary screen (AID 1105); conditions: FSTL3 binding, higher = more signal;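 further: score merges emission near 667 nm and signal to noise per printed spot across three slides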
[9] = target: Dickkopf-related protein 1 (Homo sapiens) (UniProt O94907); experiment: small molecules binding DKK1 protein – biochemical, small-molecule microarray, 635 nm fluorescence scan, primary screen (AID 1106); conditions: higher = more signal;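 further: score merges emission near 667 nm with signal to noise over three replicate slides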
[10] = tested on: Inhibin beta A chain (activin A); experiment: small molecules binding activin A – biochemical, small-molecule microarray, 635 nm fluorescence scan, primary screen (AID 1107); conditions: INHBA, higher = more signal;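 further: mouse activin A protein probed at 4.33 µg/mL on printed slides; score merges bound-protein fluorescence near 667 nm with spot signal-to-noise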

Sequence of Follistatin-related protein 3 (Homo sapiens) (O95633 whole entry, looked up): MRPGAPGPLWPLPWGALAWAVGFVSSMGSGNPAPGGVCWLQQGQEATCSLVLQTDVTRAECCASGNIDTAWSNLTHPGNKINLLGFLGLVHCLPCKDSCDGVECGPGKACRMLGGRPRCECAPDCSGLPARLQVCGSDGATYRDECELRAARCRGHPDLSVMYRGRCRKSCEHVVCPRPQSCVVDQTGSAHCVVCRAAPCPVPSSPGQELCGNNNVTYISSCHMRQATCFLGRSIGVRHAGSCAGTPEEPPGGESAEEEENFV
Sequence of Epidermal growth factor receptor (Homo sapiens) (P00533 whole entry, looked up): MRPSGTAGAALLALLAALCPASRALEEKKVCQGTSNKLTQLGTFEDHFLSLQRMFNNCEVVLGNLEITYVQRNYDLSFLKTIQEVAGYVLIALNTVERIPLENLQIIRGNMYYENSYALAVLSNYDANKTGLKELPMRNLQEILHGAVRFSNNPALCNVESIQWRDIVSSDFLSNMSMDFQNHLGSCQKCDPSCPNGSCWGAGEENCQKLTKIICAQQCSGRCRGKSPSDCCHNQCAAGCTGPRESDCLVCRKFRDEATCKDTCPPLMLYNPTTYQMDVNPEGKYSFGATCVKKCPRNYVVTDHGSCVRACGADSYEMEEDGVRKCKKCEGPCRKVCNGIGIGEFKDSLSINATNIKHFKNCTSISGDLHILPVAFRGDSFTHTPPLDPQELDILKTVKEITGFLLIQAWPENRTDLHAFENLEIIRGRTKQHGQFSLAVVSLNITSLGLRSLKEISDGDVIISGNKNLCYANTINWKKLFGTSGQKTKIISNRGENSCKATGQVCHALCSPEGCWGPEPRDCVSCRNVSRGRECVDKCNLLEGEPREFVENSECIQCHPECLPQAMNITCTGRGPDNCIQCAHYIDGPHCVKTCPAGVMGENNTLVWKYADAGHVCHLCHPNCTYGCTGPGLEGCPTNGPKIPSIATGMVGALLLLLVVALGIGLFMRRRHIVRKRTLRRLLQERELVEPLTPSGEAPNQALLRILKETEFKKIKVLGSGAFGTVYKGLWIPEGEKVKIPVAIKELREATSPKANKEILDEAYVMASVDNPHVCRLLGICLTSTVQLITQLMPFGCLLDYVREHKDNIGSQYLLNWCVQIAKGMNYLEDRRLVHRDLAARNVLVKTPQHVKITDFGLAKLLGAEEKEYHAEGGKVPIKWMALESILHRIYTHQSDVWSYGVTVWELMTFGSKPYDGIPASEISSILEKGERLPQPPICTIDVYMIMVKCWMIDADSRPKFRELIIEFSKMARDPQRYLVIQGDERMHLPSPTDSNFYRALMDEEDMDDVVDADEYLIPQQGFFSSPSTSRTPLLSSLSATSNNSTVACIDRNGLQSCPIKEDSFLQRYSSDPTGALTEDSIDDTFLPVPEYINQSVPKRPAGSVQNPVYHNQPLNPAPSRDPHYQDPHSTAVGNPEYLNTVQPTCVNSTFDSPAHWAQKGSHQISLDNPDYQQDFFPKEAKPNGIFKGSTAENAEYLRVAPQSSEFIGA
Sequence of Fibroblast growth factor 10 (Homo sapiens) (O15520 whole entry, looked up): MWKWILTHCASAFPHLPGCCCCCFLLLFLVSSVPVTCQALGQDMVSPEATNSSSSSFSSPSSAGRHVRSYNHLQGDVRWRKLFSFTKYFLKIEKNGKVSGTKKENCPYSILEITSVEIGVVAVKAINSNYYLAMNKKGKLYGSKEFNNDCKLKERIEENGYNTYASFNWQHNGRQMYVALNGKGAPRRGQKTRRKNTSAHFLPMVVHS
Sequence of Dickkopf-related protein 1 (Homo sapiens) (O94907 whole entry, looked up): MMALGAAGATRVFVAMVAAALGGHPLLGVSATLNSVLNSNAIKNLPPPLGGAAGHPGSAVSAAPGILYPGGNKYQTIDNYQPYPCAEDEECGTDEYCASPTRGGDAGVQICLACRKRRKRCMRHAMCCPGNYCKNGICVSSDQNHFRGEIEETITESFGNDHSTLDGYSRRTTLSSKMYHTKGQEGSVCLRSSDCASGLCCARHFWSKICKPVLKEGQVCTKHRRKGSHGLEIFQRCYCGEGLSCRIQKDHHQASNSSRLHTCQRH

Row | SMILES | composite z-score [1] | composite z-score [2] | composite z-score [3] | z-score [4] | composite z-score [5] | composite z-score [6] | composite z-score [7] | composite z-score [8] | composite z-score [9] | composite z-score [10]
1 | COc1cc(OC)c(C(O)C2C=CC3C(=O)N(c4ccccc4)C(=O)C3N2Nc2ccccc2)cc1Br (stereo not given) | 1.53 | 0.184 | 0.612 | 0.528 (inactive) | 0.247 | 0.176 | -0.487 | 0.39 | -0.386 | 0.791
2 | CCCCC(=C=CC[C@@H](O)c1ccccc1OCCO)C[C@@H](O)COCc1ccccc1 | 1.15 | -0.126 | 0.142 | -0.705 (inactive) | 0.114 | -0.158 | -1.14 | -0.126 | -0.498 | 0.596
3 | O=C1OCC=C[C@H]2OC34C=CCN(Cn5nnc6ccccc65)C(=O)[C@H]3N(CCCO)C(=O)[C@@H]4[C@@H]12 (stereo not given in full) | -0.0241 | -0.0481 | 0.368 | -1.26 (inactive) | -0.21 | -1.08 | -0.577 | -1.39 | -0.448 | 0.839
4 | CCC[C@@H]1C[C@@]1(CCC)[C@@H](NC(=O)OCc1ccccc1)c1ccc(-c2ccccc2)cc1 | -1.27 | -0.163 | 0.565 | -3.43 (inactive) | -0.933 | -1.74 | -1.1 | -0.644 | -0.496 | 1.47
5 | O=C1O[C@@H](c2ccccc2)[C@@H](c2ccccc2)N2[C@@H](c3ccc(O)cc3)[C@]3(C(=O)Nc4ccc(C#CC5(O)CCCCCC5)cc43)[C@@H](C(=O)NC[C@H](O)c3ccccc3)[C@H]12 | 1.29 | -0.171 | 0.467 | -0.55 (inactive) | -0.174 | 0.791 | -0.568 | -0.442 | -0.505 | -0.357
6 | O=C1OCCC/C=C\[C@H]2OC34C=CCN(CCN5CCOCC5)C(=O)[C@H]3N(CCCCCCO)C(=O)[C@@H]4C12 (stereo not given in full) | 1.16 | -0.0117 | -0.0021 | -1.4 (inactive) | -0.145 | 0.229 | -0.684 | -0.0634 | -0.528 | 1.41
7 | CCCC[C@@H]1C[C@H]1[C@@H](NC(=O)c1ccccc1)c1ccc(C(F)(F)F)cc1 | -0.829 | 0.455 | 0.926 | -0.188 (inactive) | -0.896 | -1.74 | -1.09 | -0.683 | -0.993 | 0.986
8 | CCOC(=O)C[C@H]1[C@H](OC(=O)c2ccccc2-c2ccccc2)[C@@H](NC(=O)C2CCCCC2)c2cc(OCCCO)ccc2N1C(=O)Cc1ccc(OC)cc1 | -0.0395 | -0.189 | 0.0017 | -0.0496 (inactive) | 0.0134 | -0.625 | 0.0178 | 0.138 | -0.259 | 0.489
9 | O=C1OCCC=C[C@H]2OC34C=CCN(Cn5nnc6ccccc65)C(=O)[C@H]3N(CCCCCCO)C(=O)[C@@H]4C12 (stereo not given in full) | 1.8 | -0.0278 | 0.337 | 0.415 (inactive) | -0.893 | -0.357 | -1.23 | -0.822 | -1.03 | -0.157
10 | COC(=O)C1=CC(CCCO)=CC(C2CC2)N(C)C=C1C(=O)OC (stereo not given) | 0.948 | -0.302 | 0.41 | -0.519 (inactive) | -0.259 | -0.302 | -0.0025 | 0.481 | -0.673 | 0.576
11 | C=C[C@@H](COC(C)=O)N(C(=O)OC(C)(C)C)S(=O)(=O)c1ccc(Br)cc1 | 0.732 | 0.311 | -0.152 | 0.446 (inactive) | 1.18 | 1.23 | 0.837 | 1.45 | 2.14 | 0.824
12 | CN(C)C(=O)[C@@]1(Cc2ccccc2CN=[N+]=[N-])N=C(c2ccc(OCCCO)cc2)O[C@H]1c1ccccc1CN=[N+]=[N-] | 1.03 | 0.832 | 0.915 | 1.2 (inactive) | 0.871 | -0.581 | -0.167 | -0.0464 | -0.687 | 0.846
13 | C#CCN([C@@H](Cc1ccc(O)cc1)C(=O)OC)[C@@H](/C=C/C1CC1)[C@H](O)Cc1ccccc1 | -0.189 | -0.236 | -0.26 | 0.25 (inactive) | -0.251 | -0.689 | -0.0832 | 0.122 | 0.103 | 0.644
14 | COCCOC(=O)N1C(=O)[C@@]2(c3cc(C#CCC(C(=O)OC)C(=O)OC)ccc31)[C@H](C(=O)N1CCc3cc(OC)c(OC)cc3C1)[C@H]1C(=O)O[C@H](c3ccccc3)[C@H](c3ccccc3)N1[C@@H]2c1ccc(OCCO)cc1 | 1.37 | 0.0202 | 0.0313 | 0.382 (inactive) | 1.24 | 1.31 | 0.936 | 1.3 | 0.943 | 0.541
15 | COc1ccc([Si](C)(C)[C@@H]2[C@@H](CC(=O)N3Cc4ccccc4C[C@H]3CO)O[C@]3(C(=O)N(C)c4ccccc43)[C@H]2C)cc1 | 1.22 | 0.405 | -0.174 | -1.42 (inactive) | 1.15 | 1.3 | 1.05 | 1.48 | 0.874 | 0.916
16 | COC(=O)C(CC#Cc1ccc2c(c1)[C@]1(C(=O)N2)[C@H](C(=O)N2CCN(c3ncccn3)CC2)[C@H]2C(=O)O[C@H](c3ccccc3)[C@H](c3ccccc3)N2[C@@H]1c1ccc(OCCO)cc1)C(=O)OC | 1.22 | 0.0224 | -0.0434 | -0.152 (inactive) | 1.17 | 0.994 | 0.68 | 1.39 | 0.612 | 0.0693
17 | Cn1cccc1C(O)C1C=CC2C(=O)NC(=O)C2N1Nc1ccc(Cl)cc1Cl (stereo not given) | 1.21 | 1.3 | 1.33 | 1.08 (inactive) | 0.914 | 0.593 | 0.295 | 1.34 | -0.43 | 0.657
18 | O=C1C2C=CC(C(O)c3ccc(F)cc3)N(n3cnnc3)C2C(=O)N1Cc1ccccc1 (stereo not given) | -0.284 | 0.158 | 0.384 | -0.284 (inactive) | -0.429 | -0.858 | -0.273 | -0.0469 | -0.44 | 1.12
19 | CC1=C[C@@]2(CO)C(=O)[C@]3(CO3)[C@@H]1[C@H]1[C@]2(C)C=C(CO)C(=O)[C@]12CO2 | 0.451 | 0.0159 | -0.52 | -0.23 (inactive) | 0.302 | 0.296 | 0.33 | 0.951 | 0.241 | 0.421
20 | O=C1O[C@@H](c2ccccc2)[C@@H](c2ccccc2)N2[C@@H](c3ccc(O)cc3)[C@]3(C(=O)Nc4ccc(C#CC5=CCCCC5)cc43)[C@@H](C(=O)NC[C@H](O)c3ccccc3)[C@H]12 | 1.12 | 0.603 | 0.757 | -1.41 (inactive) | 1.41 | 1.28 | 0.829 | 1.42 | 1.49 | 1.02
21 | CCCNC(=O)[C@@]1(c2ccc([N+](=O)[O-])cc2)CC(=O)N(C2CCCCC2)[C@@H]1c1ccc(CO)cc1 | 0.472 | 0.175 | 0.39 | -0.867 (inactive) | 0.946 | 1.22 | 0.237 | 0.869 | 0.301 | 0.254
22 | CC[C@H]1C2=C3C(CC[C@H]4C(OCc5ccc(F)cc5C(F)(F)F)OC[C@](C)([C@@H]34)N(C(=O)OC(C)(C)C)C2)C(COC)C1COC (stereo not given in full) | -0.0539 | 0.222 | 0.475 | 0.477 (inactive) | -0.0147 | -0.652 | -0.52 | 0.269 | -0.384 | 0.561
23 | COc1ccc(CCN2C(=O)[C@@]3(Cc4ccccc42)c2ccccc2C(=O)N(Cc2ccccc2OC)[C@H]3c2ccc(CO)cc2)cc1 | 0.9 | 0.533 | 0.406 | -0.942 (inactive) | -0.783 | -0.49 | -0.951 | -1.14 | -1.33 | 0.359
24 | COc1ccc([Si](C)(C)[C@H]2[C@H](CCO)O[C@@]3(C(=O)N(Cc4cccc(N5C(=O)COc6ccccc65)c4)c4ccccc43)[C@@H]2C)cc1 | 0.957 | 0.0114 | 0.122 | -2.17 (inactive) | -0.222 | -0.585 | -0.686 | 0.0253 | 0.125 | -0.348
25 | CCOC(=O)C[C@H]1[C@H](OC(=O)Cc2ccc3c(c2)OCO3)[C@@H](NC(=O)CC(C)C)c2cc(OCCCO)ccc2N1C(=O)Cc1ccc(OC)cc1 | -0.25 | -0.283 | -0.0563 | -1.86 (inactive) | 0.139 | 0.0308 | -0.0638 | -0.0495 | 0.0009 | 0.26
26 | COCC1=C2[C@@H](CCc3ccccc3)OB(O)C[C@@H]2[C@@H]2C(=O)C=CC(=O)[C@@H]2C1 | 0.367 | -0.0473 | -0.0343 | 1.2 (inactive) | 0.378 | 0.679 | 0.149 | 0.647 | 0.489 | 0.27
27 | CN1C(=O)C2C=CC(C(O)c3ccc(F)cc3)N(Nc3ccccc3)C2C1=O (stereo not given) | 1.4 | 0.4 | 0.902 | 0.909 (inactive) | 0.0186 | -0.433 | -0.165 | 0.578 | -0.463 | 0.623
28 | COCCCNC(=O)[C@]1(CCS(=O)(=O)c2ccccc2)N=C(c2ccc(OCCCO)cc2)O[C@@H]1c1ccccc1N=[N+]=[N-] | 1.47 | 1.1 | 0.698 | 0.409 (inactive) | 1.16 | 1.29 | 0.151 | 0.735 | -0.262 | 0.963
29 | [N-]=[N+]=NCc1ccccc1[C@@H]1OC(c2ccc(OCCCO)cc2)=N[C@]1(CCS(=O)(=O)c1ccccc1)C(=O)NCC(O)CO (stereo not given in full) | 1.46 | 0.76 | 1.03 | -1.33 (inactive) | 1.22 | -0.323 | -0.0077 | 0.6 | -0.227 | 0.736
30 | N#Cc1ccc(NN2C(C(O)c3ccc(F)cc3)C=CC3C(=O)N(c4ccccc4)C(=O)C32)cc1 (stereo not given) | 1.3 | 0.151 | 0.581 | 1.52 (inactive) | -0.286 | -0.0563 | -0.746 | -0.0131 | -0.716 | 0.856
